In PubChem BioAssay AID1645855 (Buhrlage Lab, Dana-Farber Cancer Institute and Novartis …, 2021):
The whole screen tested about 47,000 compounds, of which about 3,100 (6.6%) were called active. No stated cut-off is given here; in the data, active means inhibition above about 30%; inactive means the rest. Many of the other results were omitted from the sample, so actives are more common in it than they were.

target: Ubiquitin carboxyl-terminal hydrolase 17-like protein 5 (Homo sapiens) (UniProt A8MUK1); experiment: inhibitors of human USP17 deubiquitinase (AID 1645855); settings: purified USP17, Ub-rhodamine cleavage fluorescence, 3 h; at 50 µM; active compounds read high
Sequence (A8MUK1 whole entry, looked up): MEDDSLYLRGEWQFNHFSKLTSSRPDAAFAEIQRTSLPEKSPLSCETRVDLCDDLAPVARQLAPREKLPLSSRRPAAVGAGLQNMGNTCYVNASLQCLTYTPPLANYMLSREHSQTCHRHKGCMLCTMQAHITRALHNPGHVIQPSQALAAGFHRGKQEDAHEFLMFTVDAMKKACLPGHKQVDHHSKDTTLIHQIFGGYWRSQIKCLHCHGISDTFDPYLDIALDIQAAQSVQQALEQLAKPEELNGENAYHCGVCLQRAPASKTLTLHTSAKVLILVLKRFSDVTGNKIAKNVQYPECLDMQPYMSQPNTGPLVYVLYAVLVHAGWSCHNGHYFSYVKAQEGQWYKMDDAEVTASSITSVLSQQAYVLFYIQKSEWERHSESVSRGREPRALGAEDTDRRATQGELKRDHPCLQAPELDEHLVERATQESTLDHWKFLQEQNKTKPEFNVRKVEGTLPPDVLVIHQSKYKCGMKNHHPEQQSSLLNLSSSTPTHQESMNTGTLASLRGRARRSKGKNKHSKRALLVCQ

Row | SMILES | inhibition
1 | COc1cccc(CNC(=O)c2ccc(-c3cncnc3)nc2)c1 | -9.04% (inactive)
2 | O=C(COC(=O)C1CCN(S(=O)(=O)c2c(Cl)cccc2Cl)CC1)Nc1ccc2c(c1)CCC2 | 0.533% (inactive)
3 | CC1=C(c2ccc(Cl)cc2)S(=O)(=O)NC1=NCC(=O)NC1CCCC1 | 20.9% (inactive)
4 | Clc1ccccc1SCc1nc2ccccc2[nH]1 | 6.98% (inactive)
5 | Cc1c(Cl)cccc1NC(=O)CCn1cnc2ccccc2c1=O | 55.3% (active)
6 | c1cc(CNCc2ccc3c(c2)OCO3)ccn1 | 0.475% (inactive)
7 | O=C(Cc1cccc2ccccc12)Nc1nc2ccc(F)cc2s1 | 23.9% (inactive)
8 | CCCCCCSc1ncnc2c1sc1nc(-c3ccccc3)c3c(c12)CC(C)(C)OC3 | 3.28% (inactive)
9 | CN1CCCN(c2nc(-c3cccnc3)nc3ccccc23)CC1 | -19% (inactive)
10 | O=C(Nc1ccccc1-c1nc2ccccc2[nH]1)c1cc(S(=O)(=O)N2CCOCC2)c(Cl)cc1Cl | -21.9% (inactive)
11 | CCc1cc(=O)n(CC(=O)NCc2ccccc2)c(N2CCOCC2)n1 | -0.113% (inactive)
12 | CC(C)NC(=O)[C@H](C)NC(=O)N1CCn2c1nc1ccccc12 | -12.1% (inactive)
13 | COC(=O)c1sc(-c2ccccc2)cc1NC(=O)c1ccc(C)cc1 | 8.72% (inactive)
14 | COc1c(O)c2c(=O)cc(OC)c3c4c(OC)cc(=O)c5c(O)c(OC)c(CC(C)OC(=O)c6ccccc6)c(c(c1CC(C)OC(=O)Oc1ccc(O)cc1)c23)c54 (stereo not drawn) | 39.4% (active)
15 | O=C(Cn1c(=O)n(Cc2ccc3c(c2)OCO3)c(=O)c2cccnc21)Nc1ccc(F)cc1 | 14.6% (inactive)
16 | O=c1c2ccccc2n(Cc2ccccc2Cl)c(=O)n1Cc1ccco1 | -8.56% (inactive)
17 | Cc1ccc(NC(=O)c2ccc3c(c2)N(S(C)(=O)=O)CC3)cc1C | -24.5% (inactive)
18 | Cc1nc(-c2ccc(C)c(S(=O)(=O)NCc3ccccc3Cl)c2)cs1 | 28% (inactive)
19 | O=S(=O)(Nc1ccc(Cc2ccncc2)cc1)c1ccc2c(c1)OCCO2 | 3.72% (inactive)
20 | O=C(O)COc1ccccc1C(c1c[nH]c2ccccc12)c1c[nH]c2ccccc12 | -15.6% (inactive)
21 | Cn1nccc1-c1cccc(-c2noc(-c3ccoc3)n2)c1 | -3.53% (inactive)
22 | O=C(NCC1CC1)c1ccc2c(c1)nc1n2CCN(Cc2ccccn2)C1=O | -18.5% (inactive)
23 | Cc1ccc2cc(CNc3ccccc3)c(=O)n(CC(=O)Nc3ccccc3C)c2c1 | 84.2% (active)
24 | CCOc1ccccc1CNC(=O)CCn1c(-c2ccc(F)cc2)cc(C(C)=O)c1C | -2.37% (inactive)
25 | Cc1ccc2c(c1)C(=O)NCC1(CCN(C(=O)c3cscn3)CC1)O2 | 0.0795% (inactive)
26 | O=C(Cc1nnc2c(-c3nc(C4CC4)no3)cccn12)Nc1ccccc1 | 69.9% (active)
27 | CC(C)c1ccc(S(=O)(=O)N[C@H](C)C(=O)NCc2cscn2)cc1 | 6.37% (inactive)

Row | SMILES | inhibition
28 | CC1CCc2c(cnc3c(C(=O)NCCc4ccccc4)cnn23)C1 (stereo not drawn) | -1.68% (inactive)
29 | CC1=C(C(=O)Nc2ccccc2)C(c2cccnc2)n2nc(CCCO)nc2N1 (stereo not drawn) | -9.97% (inactive)
30 | COc1cccc(-n2nnc(-c3nnc(-c4ccccc4)o3)c2C)c1 | 54.7% (active)
31 | O=C(c1ccc(Br)o1)N(Cc1cccc(F)c1)c1ccccn1 | 12.8% (inactive)
32 | O=C(COc1cccc2ccc(N3CCC(Cc4ccccc4)CC3)nc12)NCc1ccc(F)cc1 | 35.1% (active)
33 | COc1ccc2nc3c(cc2c1)CN(Cc1ccccc1)C(=O)O3 | 18.5% (inactive)
34 | CC1=C2C[C@@H]3C(CN4CCN(c5ccccn5)CC4)C(=O)O[C@@H]3C[C@@]2(C)CCC1 (stereo partly drawn) | -3.81% (inactive)
35 | COc1ccc(-c2nc(-c3nnn(Cc4cccc(F)c4)c3C)no2)cc1 | -0.491% (inactive)
36 | CNC(=O)c1cnc2scc(-c3ccccc3)n2c1=O | 1.82% (inactive)
37 | COc1ccc(CNC(=O)c2ccccc2N2C(=O)N3CCc4c([nH]c5ccccc45)[C@@]3(C)C2=O)cc1 | 56.3% (active)
38 | O=C(NC1CC1)c1cccc(OCC2CCCN(C(=O)c3cc(F)ccc3F)C2)c1 (stereo not drawn) | -3.72% (inactive)
39 | CCOC(=O)c1cc(C)nc2c1c(=O)n(Cc1nc(-c3ccccc3)oc1C)c(=O)n2C | -6.3% (inactive)
40 | CC(C)c1ccc(NC(=O)CCC(=O)N(c2ccccc2)c2ccccc2)cc1 | 6.5% (inactive)
41 | COCCCN1CC(=O)N2C(c3cccc([N+](=O)[O-])c3)c3[nH]c4ccccc4c3C[C@@H]2C1=O (stereo partly drawn) | -12.6% (inactive)
42 | CCOC(=O)c1[nH]c2cc(OC)c(OC)cc2c1NC(=O)c1cc2cccc(OC)c2o1 | -23.6% (inactive)
43 | O=c1c2ccccc2ncn1Cc1noc(-c2ccccc2F)n1 | -0.0976% (inactive)
44 | CCCCN(c1ccccc1)S(=O)(=O)c1cccc(C(=O)OCC(=O)NCc2ccc3c(c2)OCO3)c1 | 38% (active)
45 | COc1ccc(CN(C)c2ccc(S(=O)(=O)Nc3ccccn3)cn2)cc1 | 6.32% (inactive)
46 | Cc1ccc(NC(=O)NCc2nnnn2-c2ccccc2)cc1C | -3.49% (inactive)
47 | Cc1ccc(Cn2cc(C(=O)O)c(S(=O)(=O)N3CCOCC3)n2)cc1 | -22.5% (inactive)
48 | Cc1ccc(CN2CCC(N3CCN(C(=O)c4c(C)nn(C)c4C)CC3=O)CC2)cc1 | 2.05% (inactive)
49 | Cc1ccc(NC(=O)CCC(=O)N(c2ccccc2)c2ccccc2)cc1Cl | 6.95% (inactive)
50 | CC(NC(=O)c1ccc2ncnc(N3CCOCC3)c2c1)c1ccccc1 (stereo not drawn) | 9.89% (inactive)
51 | O=C(COC(=O)c1ccc2[nH]c3c(c2c1)CCCC3)Nc1ccc(N2CCOCC2)cc1 | 31% (active)
52 | CCc1nc2ccc(C(=O)Nc3nc(-c4ccc5c(c4)CCN5C(=O)c4ccc(C)cc4)c(C)s3)cc2nc1CC | -24.7% (inactive)
53 | CCCOc1ccc(-c2csc3ncn(CCc4ccccc4)c(=O)c23)cc1 | 13.1% (inactive)
